The conditions of assay [1]: Ebola virus entry assay, green fluorescence channel.
For assay [2] the following is noted: Ebola virus entry assay, blue channel fluorescence.
For assay [3] the following is noted: Ebola virus entry assay, ratio channel.
For assay [4] the following is noted: Ebola virus entry assay, green channel fluorescence.
For assay [5] the following is noted: Ebola virus entry assay, reporter ratio channel; Channel type: primary.
The conditions of assay [6]: Ebola virus entry assay, blue channel (ratio component).
Assay [7] is described as follows: qHTS profiling of the MIPE4 collection as inhibitors of Plasmodium falciparum (DD2) proliferation (Rep 2) (AID 743346). The settings on record: P. falciparum Dd2 in erythrocytes, SYBR Green DNA, 72 h; at 28.5 µM (top of the series). In outline:
(§1)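 Parasite DNA was quantified by SYBR Green I fluorescence (ex 485, em 535 nm) after overnight lysis in saponin/Triton buffer at room temperature. Cultures at 0.3% parasitemia and 2.5% hematocrit were first exposed to compound for 72 h at 37 C; signals were normalised to artemisinin (0.29 uM) and vehicle wells.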

Assay [8] is described as follows: qHTS profiling of the MIPE4 collection as inhibitors of Plasmodium falciparum (HB3) proliferation (AID 743347).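 Further: plate controls were DMSO vehicle wells for no effect and artemisinin wells for full effect.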 The settings on record: P. falciparum HB3 in erythrocytes, SYBR Green DNA, 72 h; at 28.5 µM (top of the series). In short, it runs like this:
as §1
For orientation: In qHTS, concentration-response curves come from the screen itself.

What is called AC50 is the midpoint of the concentration-response curve, whichever way the signal moves.

For some of these results: Entries with a potency or affinity are not part of this list. Calls of active or inactive are those of the source. How the calls were made is not given here.
Wherever efficacy is given: 0% is about no effect.

On to `OCC(CO)N[C@H]1C[C@](O)(CO)[C@@H](O)[C@H](O)[C@H]1O`, for which, in assay [1], the efficacy was -14.7% (inactive). Moreover, the molecule was classed as inactive in assay [2], in assay [3], in assay [4], in assay [5] and in assay [6].
For `CCCCCCCCCCCCCCCC[N+](C)(C)CCN(Cc1ccc(OC)cc1)c1ncccn1`, the efficacy in assay [1] is -93.3% (inactive). Further, the concentration at half-maximal activity (AC50) in assay [2] and in assay [5] was 39.8 µM (active) in each case. For the same molecule, in assay [3], the result was inactive.
With `NC1=NCC2c3ccccc3Cc3ccccc3N12` (stereo not given), the efficacy in assay [1] was 22.9% (inactive). Moreover, the outcome in assay [2], in assay [3], in assay [4], in assay [5] and in assay [6] was inactive.
As to `Oc1cccc(-c2c3nc(c(-c4cccc(O)c4)c4ccc([nH]4)c(-c4cccc(O)c4)c4nc(c(-c5cccc(O)c5)c5ccc2[nH]5)CC4)C=C3)c1`, the efficacy in assay [1] is 82.1% (inactive). Moreover, the AC50 in assay [2] was 20 µM (active); in assay [3], 22.4 µM (active); in assay [5] it was 22.4 µM (active).
On to `CCCN(CCC)C(=O)C(CCC(=O)O)NC(=O)c1ccccc1` (stereo not given), for which, in assay [1], the efficacy was 17.5% (inactive). The result in assay [2], in assay [3], in assay [4], in assay [5] and in assay [6] was inactive.
In the case of `Cc1ccc(/C=N/n2c(-c3ccccc3)csc2=S)cc1`, the efficacy in assay [1] is 32.3% (inactive). In addition, the result in assay [2], in assay [3], in assay [4], in assay [5] and in assay [6] was inactive.
Consider `CC(=O)Nc1ccc(S(=O)(=O)Nc2ccc([N+](=O)[O-])cc2)cc1`, for which the efficacy in assay [1] is -17.6% (inactive). Further, the result in assay [2], in assay [3], in assay [4], in assay [5] and in assay [6] was inactive.
As to `CCOC(=O)n1ccn(C)c1=S`, the efficacy in assay [1] is -11.5% (inactive). The outcome in assay [2], in assay [3], in assay [4], in assay [5] and in assay [6] was inactive.
In assay [7], `CCOC(=O)Nc1ccc(NCc2ccc(F)cc2)nc1N` gave a parasite growth, % of control (lower = inhibition) of 84.5%. In addition, the growth, % of control in assay [8] came to 82.7%. Further, the efficacy in assay [1] is 25.7% (inactive). Also, the molecule was classed as inactive in assay [2], in assay [3], in assay [4] and in assay [5].
Take `CC(=O)O[C@H]1CC[C@@]2(C)C(=CC[C@@H]3[C@@H]2CC[C@]2(C)C(C(C)=O)=CC[C@@H]32)C1`: the efficacy in assay [1] was -13.1% (inactive). Besides, the molecule was classed as inactive in assay [2], in assay [3], in assay [4], in assay [5] and in assay [6].
Regarding `CN(C)CCCN1c2ccccc2Sc2ccc(C(F)(F)F)cc21`, in assay [1], the efficacy was -67.9% (inactive). Also, the AC50 in assay [2] was 3.16 µM (active); in assay [3], 2.82 µM (active); in assay [5] it was 2.82 µM (active).
For `CC1=C(C)C(=O)C(C(CCCCCC(=O)O)c2ccccc2)=C(C)C1=O` (stereo not given), in assay [1], the efficacy is 61.1% (inactive). Besides, the call in assay [2], in assay [3] and in assay [5] was inactive.
With `CO[C@@H]1[C@@H](OC)[C@H](C)[C@@](O)(CC(=O)O)O[C@H]1[C@H](C)[C@H]1O[C@@]2(CC[C@@](C)([C@H]3CC[C@@](C)([C@@H]4O[C@@H]([C@H]5O[C@](C)(O)[C@H](C)C[C@@H]5C)C[C@@H]4OC4C[C@H](OC)[C@@H](OC)[C@H](C)O4)O3)O2)C[C@H](O)[C@H]1C` (stereo not given in full), in assay [1], the efficacy was -69.9% (inactive). Further, the AC50 in assay [2] was 1.58 µM (active); in assay [3], 1 µM (active); in assay [5] it was 1 µM (active).
On to `COc1ccccc1N1CCN(CC(O)COc2cccc3ccccc23)CC1` (stereo not given), for which the efficacy in assay [1] is -101% (inactive). Moreover, the AC50 in assay [2] is 28.2 µM (active); in assay [3], 12.6 µM (active); in assay [5] it was 12.6 µM (active).
For `Oc1ccc2[nH]cc(CCCCN3CC=C(c4ccccc4)CC3)c2c1`, the efficacy in assay [1] was 50.4% (inactive). The figures for the AC50 in assay [2], in assay [3] and in assay [5] were 6.31 µM (active), 8.91 µM (active) and 8.91 µM (active), respectively.
Regarding `CC[C@]12CCCN3CCc4c(n(c5ccccc45)C(=O)C1)[C@@H]32`, the efficacy in assay [1] is 62% (inactive). Besides, the AC50 in assay [2], in assay [3] and in assay [5] was 28.2 µM (active) throughout.
As for `COc1ccc(-c2cc(C(F)F)nn2-c2ccc(S(N)(=O)=O)cc2)cc1F`, in assay [1], the efficacy was 77% (inactive). The values for the AC50 in assay [2], in assay [3] and in assay [5] were 25.1 µM (active), 14.1 µM (active) and 14.1 µM (active), respectively.
In the case of `Fc1ccc(C(c2ccc(F)cc2)N2CCN(C/C=C/c3ccccc3)CC2)cc1`, the efficacy in assay [1] is 37.6% (inactive). Further, the AC50 in assay [2] was 12.6 µM (active); in assay [3], 11.2 µM (active); in assay [5], 11.2 µM (active).
`Clc1ccc2c(c1)CCc1cccnc1C2=C1CCNCC1`: the efficacy in assay [1] was 49.7% (inactive). Moreover, the AC50 is 7.08 µM (active) in assay [2], 7.94 µM (active) in assay [3] and 7.94 µM (active) in assay [5].
As to `[O-][n+]1ccccc1SSc1cccc[n+]1[O-]`, the efficacy in assay [1] is 40.7% (inactive). Besides, the AC50 in assay [2], in assay [3] and in assay [5] was 1.26 µM (active) throughout.
Regarding `CN(C)CCOC(c1ccccc1)c1ccc(Br)cc1` (stereo not given), in assay [1], the efficacy is 63.8% (inactive). For the same molecule, the half-maximal activity concentration (AC50) in assay [2], in assay [3] and in assay [5] was 11.2 µM (active) in each case.
With `C[C@@H]1C[C@H]2[C@@H]3CCC4=CC(=O)C=C[C@]4(C)[C@@]3(Cl)[C@@H](O)C[C@]2(C)[C@@]1(OC(=O)c1ccco1)C(=O)CCl`, in assay [1], the efficacy is 39.8% (inactive). In addition, the AC50 is 25.1 µM (active) in assay [2], 10 µM (active) in assay [3] and 10 µM (active) in assay [5].
As for `CCCCCCCCCCCC[N+](C)(C)Cc1ccccc1`, the efficacy in assay [1] is -253% (inactive). The AC50 is 22.4 µM (active) in assay [2], 2.51 µM (active) in assay [3] and 2.51 µM (active) in assay [5].
For `CCOC(=O)C1=C(C)NC(C)=C(C(=O)OCC)C1c1ccccc1/C=C/C(=O)OC(C)(C)C`, in assay [1], the efficacy was 50% (inactive). The molecule was called inactive in assay [2], in assay [3] and in assay [5].
Regarding `CCCCN(CCCC)CCC(O)c1cc2c(Cl)cc(Cl)cc2c2cc(C(F)(F)F)ccc12` (stereo not given), the efficacy in assay [1] is 131% (inactive). Further, the AC50 was 7.94 µM (active) in assay [2], 4.47 µM (active) in assay [3] and 4.47 µM (active) in assay [5].
`CN1CCC(=C2c3ccccc3CCc3sccc32)CC1`: the efficacy in assay [1] is 69.4% (inactive). In addition, the AC50 in assay [2], in assay [3] and in assay [5] was 8.91 µM (active) in each case.
For `O=C(c1cc(O)c(O)c(O)c1)c1ccc(O)c(O)c1O`, the efficacy in assay [1] is 38.9% (inactive). Further, the AC50 in assay [2], in assay [3] and in assay [5] was 1.78 µM (active) each time.
`Cc1cccc(CN2CCN(C(c3ccccc3)c3ccc(Cl)cc3)CC2)c1` (stereo not given): the efficacy in assay [1] was 38.6% (inactive). Moreover, the AC50 in assay [2], in assay [3] and in assay [5] was 22.4 µM (active) each time.
With `CCN(CC)CCCC(C)Nc1c2ccc(Cl)cc2nc2ccc(OC)cc12` (stereo not given), the efficacy in assay [1] was 40.6% (inactive). In addition, the AC50 in assay [2], in assay [3] and in assay [5] was 25.1 µM (active) in each case.
On to `CC(CC1c2ccccc2CCc2ccccc21)CN(C)C` (stereo not given), for which, in assay [1], the efficacy is 28.4% (inactive). For the same molecule, the results for the AC50 in assay [2], in assay [3] and in assay [5] were 6.31 µM (active), 3.98 µM (active) and 3.98 µM (active), respectively.
With `C[C@@H]1CCC[C@H](C)N1CCCC(O)(c1ccccc1)c1ccccn1` (stereo not given in full), the efficacy in assay [1] was 81.9% (inactive). Moreover, the AC50 in assay [2] is 25.1 µM (active); in assay [3], 22.4 µM (active); in assay [5] it was 22.4 µM (active).
For the molecule `CC(=O)c1ccc2c(c1)N(CCCN(C)C)c1ccccc1S2`, the efficacy in assay [1] was 87% (inactive). The AC50 in assay [2], in assay [3] and in assay [5] was 12.6 µM (active) each time.

The values are drawn from PubChem BioAssay (NCATS).
